These results are taken from PubChem BioAssay (NCI).

Some test systems named below: HCT-15 colon; HT29 colon; SNB-75 CNS; SNB-19 CNS; U251 CNS; PC-3 prostate; SK-MEL-5 melanoma; UACC-62 melanoma; LOX IMVI melanoma; SK-MEL-28 melanoma; SK-MEL-2 melanoma; EKVX NSCLC; SN12C renal; UO-31 renal; TK-10 renal; ACHN renal; CAKI-1 renal; A498 renal; MOLT-4 leukemia.
Test in all cases: NCI-60 one-dose screen, 48 h (100 = growth as untreated, 0 = no growth, -100 = all killed)
Common to all, as to conditions: 10 µM unless noted

The structures appear in SMILES notation. The panel holds about 83,000 compounds, 20% with a hit somewhere; the sample as a whole holds those more often.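 Each cell line was grown in a 96-well plate and treated with one concentration of compound for 48 hours. Values below 10 were considered active.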 Calls of active or inactive are those of the source.

For the compound `CCCn1nc(C(=O)N2CCCCC2)c2c1CCC(N1CCC(c3ccncc3)CC1)C2` (centres undefined), the growth in the assay with HCT-15 colon was 105% (inactive); in the assay on HT29 colon it was 100% (inactive); in the assay on SNB-75 CNS, 96.1% (inactive); in the assay with SNB-19 CNS, 102% (inactive); with U251 CNS, 101% (inactive); with PC-3 prostate, 101% (inactive). Further, the growth with SK-MEL-5 melanoma is 102% (inactive); with UACC-62 melanoma, 112% (inactive); with LOX IMVI melanoma, 98.1% (inactive); in the assay with SK-MEL-28 melanoma it was 115% (inactive); with SK-MEL-2 melanoma, 105% (inactive); in the assay on EKVX NSCLC it was 100% (inactive). The growth with SN12C renal is 118% (inactive); with UO-31 renal, 92.7% (inactive); in the assay on TK-10 renal, 101% (inactive); in the assay on ACHN renal it was 105% (inactive); in the assay on CAKI-1 renal, 95.8% (inactive); in the assay with A498 renal, 109% (inactive). Also, the growth with MOLT-4 leukemia is 108% (inactive).
Turning to `OCc1cc(CN2CCCCC2)c(O)c2ncccc12`, the growth is 20% (inactive) in the assay on HCT-15 colon; 41.6% (inactive) in the assay with HT29 colon; 81.1% (inactive) in the assay with SNB-75 CNS; 57.3% (inactive) with SNB-19 CNS; 40.5% (inactive) with U251 CNS; 46.9% (inactive) with PC-3 prostate. The growth is 74.2% (inactive) with SK-MEL-5 melanoma; 55.3% (inactive) in the assay on UACC-62 melanoma; 37.3% (inactive) in the assay with LOX IMVI melanoma; 60.7% (inactive) in the assay on SK-MEL-28 melanoma; 81.3% (inactive) in the assay on SK-MEL-2 melanoma; 65.5% (inactive) with EKVX NSCLC. Also, the growth in the assay on SN12C renal is 59.9% (inactive); with UO-31 renal, 17.7% (inactive); with TK-10 renal, 31% (inactive); in the assay on ACHN renal, 20.7% (inactive); in the assay with CAKI-1 renal, 13% (inactive); in the assay with A498 renal, 91.8% (inactive). Moreover, the growth in the assay on MOLT-4 leukemia is 36% (inactive).
As for `Cn1cc(-c2csc(-c3c[nH]c4ccc(F)cc34)n2)c2cnccc21`, the growth was -69.7% (active) with HCT-15 colon; -52.6% (active) in the assay with HT29 colon; -89.1% (active) in the assay with SNB-75 CNS; 14.3% (inactive) in the assay on SNB-19 CNS; -74.6% (active) in the assay on U251 CNS; 20.5% (inactive) in the assay on PC-3 prostate. For the same compound, the growth with SK-MEL-5 melanoma was -97% (active); with UACC-62 melanoma it was -78.5% (active); in the assay on LOX IMVI melanoma, -90.4% (active); in the assay with SK-MEL-28 melanoma, -95.9% (active); in the assay on SK-MEL-2 melanoma, -66.4% (active); in the assay on EKVX NSCLC, -28.4% (active). Further, the growth was -48.5% (active) in the assay on SN12C renal; -75.3% (active) in the assay with UO-31 renal; -28% (active) in the assay on TK-10 renal; -54% (active) with ACHN renal; -57.8% (active) in the assay with CAKI-1 renal; 74.8% (inactive) in the assay with A498 renal. In addition, in the assay on MOLT-4 leukemia, the growth was -34.7% (active).
Consider `CCCCCCNC(=O)Oc1ccc(/C(=C(/CC)Cc2ccccc2)c2ccc(OCCCN(C)C)cc2)cc1`, for which the growth was 14.7% (inactive) in the assay on HCT-15 colon; 18.9% (inactive) in the assay with HT29 colon; 68.4% (inactive) in the assay on SNB-75 CNS; 88.3% (inactive) in the assay on SNB-19 CNS; 60.4% (inactive) with U251 CNS; 73.2% (inactive) with PC-3 prostate. In addition, the growth in the assay on SK-MEL-5 melanoma is 87.7% (inactive); in the assay on UACC-62 melanoma, 94.9% (inactive); in the assay with LOX IMVI melanoma, -15% (active); with SK-MEL-28 melanoma, 101% (inactive); in the assay with SK-MEL-2 melanoma, 106% (inactive); with EKVX NSCLC it was 89.2% (inactive). Besides, the growth with SN12C renal is 87.1% (inactive); in the assay with UO-31 renal it was 59% (inactive); in the assay on TK-10 renal, 82.2% (inactive); with ACHN renal it was 100% (inactive); in the assay on CAKI-1 renal it was 89.6% (inactive); in the assay on A498 renal it was 89.9% (inactive). The growth in the assay on MOLT-4 leukemia was 67.1% (inactive).
On to `Cc1ccc(C(=O)Nc2ccc(CN3CCN(C)CC3)c(C(F)(F)F)c2)cc1C#Cc1cnc(N)cc1C#N`, for which the growth is -69.8% (active) in the assay with HCT-15 colon; -65.1% (active) in the assay with HT29 colon; -81.1% (active) in the assay on SNB-75 CNS; 3.23% (active) with SNB-19 CNS; -73.6% (active) in the assay on U251 CNS; -33.9% (active) with PC-3 prostate. Also, the growth with SK-MEL-5 melanoma is -86.5% (active); with UACC-62 melanoma, -38.5% (active); with LOX IMVI melanoma it was -90.1% (active); in the assay on SK-MEL-28 melanoma it was -83.3% (active); in the assay with SK-MEL-2 melanoma it was -43% (active); with EKVX NSCLC, -36.8% (active). Moreover, the growth in the assay on SN12C renal is -52.9% (active); with UO-31 renal, -55.7% (active); with TK-10 renal, 14.7% (inactive); in the assay with ACHN renal, -85.7% (active); in the assay with CAKI-1 renal it was -48% (active); in the assay with A498 renal it was -37% (active). Also, the growth in the assay on MOLT-4 leukemia was -54.7% (active).
With `CCCCCCCCCCCCCCCCCCOc1cccc(CC(=O)OCC[N+](CC)(CC)CC)c1`, the growth in the assay with HCT-15 colon is 81.3% (inactive); with HT29 colon, 64.5% (inactive); in the assay on SNB-75 CNS it was 61.9% (inactive); in the assay on SNB-19 CNS, 38.3% (inactive); with U251 CNS, 37.6% (inactive); in the assay on PC-3 prostate, 55.4% (inactive). Also, the growth in the assay with SK-MEL-5 melanoma was 29.8% (inactive); with UACC-62 melanoma, 63% (inactive); in the assay with LOX IMVI melanoma, 56.5% (inactive); in the assay with SK-MEL-28 melanoma it was 92.8% (inactive); in the assay with SK-MEL-2 melanoma, 84% (inactive); in the assay with EKVX NSCLC, 77.7% (inactive). The growth with SN12C renal is 42.8% (inactive); with UO-31 renal, 86.4% (inactive); in the assay with TK-10 renal, 67.5% (inactive); in the assay on ACHN renal, 90% (inactive); with CAKI-1 renal it was 62.7% (inactive); in the assay with A498 renal it was 89.3% (inactive). Besides, the growth in the assay with MOLT-4 leukemia is 72% (inactive).
